Source: the supplement of paper PMC9492666
Counter-ions that a name gives are not always drawn.

test system: MDA-MB-231; experiment: relative cell viability, compound + erastin, vs DMSO (fraction of DMSO control); higher = less growth inhibition; settings: 72 h
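Further: viability read by CCK-8 kit in 96-well plates, part of a combination screen pairing lipid-metabolism-targeting compounds with erastin.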

SMILES | relative cell viability
Cc1cc(C)c(S(=O)(=O)Nc2cccc(C(F)(F)F)c2)c(C)c1 + CCOc1ccccc1-n1c(C(C)N2CCN(C(=O)COc3ccc(Cl)cc3)CC2)nc2ccccc2c1=O [erastin] | 0.98
Cc1cc([N+](=O)[O-])ccc1NS(=O)(=O)c1cc(Cl)ccc1Cl + CCOc1ccccc1-n1c(C(C)N2CCN(C(=O)COc3ccc(Cl)cc3)CC2)nc2ccccc2c1=O [erastin] | 0.616
NC(=O)c1cnccn1 [Pyrazinamide] + CCOc1ccccc1-n1c(C(C)N2CCN(C(=O)COc3ccc(Cl)cc3)CC2)nc2ccccc2c1=O [erastin] | 0.948
CN(C)c1cccc(-c2c3c(=O)n(-c4ccccc4Cl)[nH]c3cc(=O)n2C)c1 + CCOc1ccccc1-n1c(C(C)N2CCN(C(=O)COc3ccc(Cl)cc3)CC2)nc2ccccc2c1=O [erastin] | 1.23
O=C(O)c1cccc(N=Nc2c(O)[nH]c3ccc(S(=O)(=O)NCc4ccc(F)cc4)cc23)c1 + CCOc1ccccc1-n1c(C(C)N2CCN(C(=O)COc3ccc(Cl)cc3)CC2)nc2ccccc2c1=O [erastin] | 0.636
CCCCCCCCCCOc1ccc(C(=O)Nc2cc(C(=O)NCCCC)ccc2SC)cc1 + CCOc1ccccc1-n1c(C(C)N2CCN(C(=O)COc3ccc(Cl)cc3)CC2)nc2ccccc2c1=O [erastin] | 0.845
CC(C)Cc1ccc([C@H](C)C(=O)O)cc1 [Dexibuprofen] + CCOc1ccccc1-n1c(C(C)N2CCN(C(=O)COc3ccc(Cl)cc3)CC2)nc2ccccc2c1=O [erastin] | 0.642
N[C@@H](Cc1c[nH]cn1)C(=O)O [histidine] + CCOc1ccccc1-n1c(C(C)N2CCN(C(=O)COc3ccc(Cl)cc3)CC2)nc2ccccc2c1=O [erastin] | 0.706
O=C(CC(C(=O)O)c1c[nH]c2ccccc12)c1ccc(F)cc1F (stereo unspecified) [Mitochonic acid 5] + CCOc1ccccc1-n1c(C(C)N2CCN(C(=O)COc3ccc(Cl)cc3)CC2)nc2ccccc2c1=O [erastin] | 1
COc1ccc2c(=O)c(-c3ccccc3)coc2c1 [7-Methoxyisoflavone] + CCOc1ccccc1-n1c(C(C)N2CCN(C(=O)COc3ccc(Cl)cc3)CC2)nc2ccccc2c1=O [erastin] | 0.68
c1ccc([C@H]2CN3CCSC3=N2)cc1 [Levamisole hydrochloride] + CCOc1ccccc1-n1c(C(C)N2CCN(C(=O)COc3ccc(Cl)cc3)CC2)nc2ccccc2c1=O [erastin] | 0.779
Nn1nnc2ccccc21 [1-Aminobenzotriazole] + CCOc1ccccc1-n1c(C(C)N2CCN(C(=O)COc3ccc(Cl)cc3)CC2)nc2ccccc2c1=O [erastin] | 0.73
CCCCCCCCCCC#CC#CCCCCCCCCC(=O)O [10,12-Tricosadiynoic acid] + CCOc1ccccc1-n1c(C(C)N2CCN(C(=O)COc3ccc(Cl)cc3)CC2)nc2ccccc2c1=O [erastin] | 0.627
CC(=O)c1c(C)cc2cccc(O)c2c1O [Nepodin] + CCOc1ccccc1-n1c(C(C)N2CCN(C(=O)COc3ccc(Cl)cc3)CC2)nc2ccccc2c1=O [erastin] | 0.766
Cc1c(C(=O)NN2CCCCC2)nn(-c2ccc(Cl)cc2Cl)c1-c1ccc(Cl)cc1 [Rimonabant] + CCOc1ccccc1-n1c(C(C)N2CCN(C(=O)COc3ccc(Cl)cc3)CC2)nc2ccccc2c1=O [erastin] | 0.273
CC[C@H](C)C(=O)O[C@H]1C[C@H](O)C=C2C=C[C@H](C)[C@H](CC[C@@H](O)C[C@@H](O)CC(=O)O)[C@H]21 [Pravastatin sodium] + CCOc1ccccc1-n1c(C(C)N2CCN(C(=O)COc3ccc(Cl)cc3)CC2)nc2ccccc2c1=O [erastin] | 1.05

SMILES | relative cell viability
Cc1nc(-c2nc(-c3ccc(OC(F)(F)F)cc3)no2)nn1Cc1cccc(N2CCC(S(C)(=O)=O)CC2)c1 + CCOc1ccccc1-n1c(C(C)N2CCN(C(=O)COc3ccc(Cl)cc3)CC2)nc2ccccc2c1=O [erastin] | 0.621
CCN(CC)c1ccc(C=NNC(=O)c2ccncc2)c(O)c1 + CCOc1ccccc1-n1c(C(C)N2CCN(C(=O)COc3ccc(Cl)cc3)CC2)nc2ccccc2c1=O [erastin] | 0.677
CC(C)(CCCCCC(O)CCCCCC(C)(C)C(=O)O)C(=O)O + CCOc1ccccc1-n1c(C(C)N2CCN(C(=O)COc3ccc(Cl)cc3)CC2)nc2ccccc2c1=O [erastin] | 0.405
Cc1ccc(/C=C2\SC(=S)N(CCCCCC(=O)Nc3ccc(C(=O)O)c(O)c3)C2=O)cc1 + CCOc1ccccc1-n1c(C(C)N2CCN(C(=O)COc3ccc(Cl)cc3)CC2)nc2ccccc2c1=O [erastin] | 0.638
CN(C)CCOC(=O)COc1ccc(Cl)cc1 [Meclofenoxate hydrochloride] + CCOc1ccccc1-n1c(C(C)N2CCN(C(=O)COc3ccc(Cl)cc3)CC2)nc2ccccc2c1=O [erastin] | 0.81
CN(CCOc1ccc(CC2SC(=O)NC2=O)cc1)c1ccccn1 (stereo unspecified) [Rosiglitazone HCl] + CCOc1ccccc1-n1c(C(C)N2CCN(C(=O)COc3ccc(Cl)cc3)CC2)nc2ccccc2c1=O [erastin] | 0.774
CC(C)[C@H]1CC[C@H](C(=O)N[C@H](Cc2ccccc2)C(=O)O)CC1 [Nateglinide] + CCOc1ccccc1-n1c(C(C)N2CCN(C(=O)COc3ccc(Cl)cc3)CC2)nc2ccccc2c1=O [erastin] | 0.734
COCCNC(=O)Nc1ccc2nc(-c3cccs3)c(-c3cccs3)nc2c1 [Ac-CoA Synthase Inhibitor1] + CCOc1ccccc1-n1c(C(C)N2CCN(C(=O)COc3ccc(Cl)cc3)CC2)nc2ccccc2c1=O [erastin] | 0.669
COc1ccc(-c2coc3cc(OC)ccc3c2=O)cc1 [4',7-Dimethoxyisoflavone] + CCOc1ccccc1-n1c(C(C)N2CCN(C(=O)COc3ccc(Cl)cc3)CC2)nc2ccccc2c1=O [erastin] | 0.427
O=C(O)c1cc(F)c2nc(N3[C@@H]4CC[C@H]3C[C@@H](OCc3c(-c5ccccc5OC(F)(F)F)noc3C3CC3)C4)sc2c1 [Tropifexor] + CCOc1ccccc1-n1c(C(C)N2CCN(C(=O)COc3ccc(Cl)cc3)CC2)nc2ccccc2c1=O [erastin] | 0.652
COP(=O)(OC)OC(c1ccc(Cl)cc1)P(=O)(OC)OC (stereo unspecified) [Mifobate] + CCOc1ccccc1-n1c(C(C)N2CCN(C(=O)COc3ccc(Cl)cc3)CC2)nc2ccccc2c1=O [erastin] | 1.06
C=CC[S+]([O-])C[C@H](N)C(=O)O (stereo partly specified) [Alliin] + CCOc1ccccc1-n1c(C(C)N2CCN(C(=O)COc3ccc(Cl)cc3)CC2)nc2ccccc2c1=O [erastin] | 0.778
Nc1cccc(S(=O)(=O)N2CCCN(S(=O)(=O)c3ccc4c(c3)OCCO4)CC2)c1 + CCOc1ccccc1-n1c(C(C)N2CCN(C(=O)COc3ccc(Cl)cc3)CC2)nc2ccccc2c1=O [erastin] | 0.553
COc1cccc(CNc2ccc(S(=O)(=O)Nc3nc4ccccc4s3)cc2)c1O + CCOc1ccccc1-n1c(C(C)N2CCN(C(=O)COc3ccc(Cl)cc3)CC2)nc2ccccc2c1=O [erastin] | 0.68
O=C(O)c1cccnc1Nc1cccc(C(F)(F)F)c1 [Niflumic acid] + CCOc1ccccc1-n1c(C(C)N2CCN(C(=O)COc3ccc(Cl)cc3)CC2)nc2ccccc2c1=O [erastin] | 0.599
